One may read the AC50 as the midpoint of the concentration-response curve, whichever way the signal moves.

Assay [1] deals with Retinoic acid receptor RXR-alpha (Homo sapiens) (UniProt P19793). As to the kind of experiment: ATG_RXRa_TRANS: Attagene TRANS-FACTORIAL HepG2 Assay for human Retinoid X Receptor alpha (RXRa) (AID 2283012; active = hit-call score of the fitted dose curve at least 0.9, where 1 is the maximum). A digest of the protocol: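 Cells (HepG2) carried transiently transfected GAL4-responsive reporter units. Following a 24 h chemical incubation, reporter mRNA induction was read via RT-PCR fragment analysis; DMSO served as negative control and baseline.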
Sequence of Retinoic acid receptor RXR-alpha (Homo sapiens) (P19793 whole entry, looked up, the tested form may be a part): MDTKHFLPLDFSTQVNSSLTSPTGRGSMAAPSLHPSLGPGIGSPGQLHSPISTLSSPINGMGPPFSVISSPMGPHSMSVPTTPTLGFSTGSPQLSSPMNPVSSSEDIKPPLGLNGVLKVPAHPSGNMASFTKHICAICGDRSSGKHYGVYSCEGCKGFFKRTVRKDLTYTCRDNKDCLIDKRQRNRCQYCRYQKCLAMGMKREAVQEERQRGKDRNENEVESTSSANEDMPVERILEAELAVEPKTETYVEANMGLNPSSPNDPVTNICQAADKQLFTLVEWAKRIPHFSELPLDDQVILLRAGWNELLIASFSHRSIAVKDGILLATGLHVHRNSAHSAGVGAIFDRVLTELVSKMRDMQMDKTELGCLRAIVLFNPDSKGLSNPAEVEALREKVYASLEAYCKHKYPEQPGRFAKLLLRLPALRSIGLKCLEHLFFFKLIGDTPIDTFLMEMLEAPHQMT

Assay [2] deals with human Retinoid X Receptor beta (RXRb), RXRB (gene 6257) (UniProt P28702). Kind of assay: ATG_RXRb_TRANS: Attagene TRANS-FACTORIAL HepG2 Assay for human Retinoid X Receptor beta (RXRb) (AID 2283013; active = hit-call score of the fitted dose curve at least 0.9, where 1 is the maximum). The method in brief: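 Multiplexed TRANS reporter assay in HepG2; 24 h dosing; reporter mRNA by RT-PCR/CE fluorescence; gain-of-signal relative to DMSO.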
Sequence of human Retinoid X Receptor beta (RXRb), RXRB (gene 6257) (P28702 whole entry, looked up): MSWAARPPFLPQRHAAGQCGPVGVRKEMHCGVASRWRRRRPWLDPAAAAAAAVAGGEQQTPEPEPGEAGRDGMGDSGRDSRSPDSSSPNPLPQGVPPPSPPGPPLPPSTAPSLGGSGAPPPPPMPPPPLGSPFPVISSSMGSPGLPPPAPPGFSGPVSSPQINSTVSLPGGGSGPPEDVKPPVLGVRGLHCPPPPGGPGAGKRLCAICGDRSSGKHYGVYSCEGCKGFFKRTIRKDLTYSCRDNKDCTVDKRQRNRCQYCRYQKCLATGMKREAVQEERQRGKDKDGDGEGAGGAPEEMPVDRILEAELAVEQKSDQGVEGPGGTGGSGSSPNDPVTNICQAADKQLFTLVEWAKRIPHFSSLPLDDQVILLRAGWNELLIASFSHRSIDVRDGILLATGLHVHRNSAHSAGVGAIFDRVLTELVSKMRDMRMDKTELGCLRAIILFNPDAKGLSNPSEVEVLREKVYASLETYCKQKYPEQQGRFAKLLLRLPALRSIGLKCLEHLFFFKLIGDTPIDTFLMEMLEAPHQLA
Read-out in assay [3]: E-selectin (Homo sapiens) (UniProt P16581)
As to the kind of experiment: BSK_3C_Eselectin: BioMAP Diversity Plus: 3C Assay for Eselectin Biomarker Activity (AID 2283015).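 As to outcome: cell surface E-selectin protein quantified by ELISA 24 h after dosing.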 The note with it: primary human endothelial cells (HUVEC); actives raise or lower the signal. A digest of the protocol: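 Human vascular endothelium from umbilical vein is exposed to test chemicals for 24 h. E-selectin levels are read by ELISA and compared with DMSO controls.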

Read-out in assay [4]: Interleukin-1 alpha (IL1a), IL1A (gene 3552)
Kind of assay: BSK_BE3C_IL1a: BioMAP Diversity Plus: BE3C Assay for Interleukin-1 alpha (IL1a) Biomarker Activity (AID 2283016). The note with it: primary human bronchial epithelial cells; actives raise or lower the signal. The method in brief:
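Cultures of primary human bronchial epithelial cells receive test chemical. After 24 h, IL-1a is quantified by ELISA, while parallel wells are fixed in TCA and SRB-stained for total protein. Changes in either direction are fitted relative to DMSO.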

Read-out in assay [5]: Monocyte Chemoattractant Protein-1 (MCP1), CCL2 (gene 6347)
As to the kind of experiment: BSK_3C_MCP1: BioMAP Diversity Plus: 3C Assay for Monocyte Chemoattractant Protein-1 (MCP1) Biomarker Activity (AID 2283017). The note with it: primary human endothelial cells (HUVEC); actives raise or lower the signal. The method in brief: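 Endothelial cells from human umbilical vein are dosed with chemical, cultured 24 h, then assayed for MCP-1 by ELISA; both increases and decreases are modelled against DMSO controls.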

Read-out in assay [6]: Monocyte Chemoattractant Protein-1 (MCP1), CCL2 (gene 6347)
Kind of assay: BSK_4H_MCP1: BioMAP Diversity Plus: 4H Assay for Monocyte Chemoattractant Protein-1 (MCP1) Biomarker Activity (AID 2283018). As to conditions: primary human endothelial cells (HUVEC); actives raise or lower the signal. A digest of the protocol: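 Readout: MCP-1 ELISA on compound-treated HUVEC, sampled 24 h post-dosing. Baseline and negative control DMSO; bidirectional fit. Overt toxicity checked alongside by sulforhodamine B protein staining at time of biomarker measurement.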

Read-out in assay [7]: Human Leukocyte Antigen - DR isotype (HLADR), HLA-DRA (gene 3122)
As to the kind of experiment: BSK_3C_HLADR: BioMAP Diversity Plus: 3C Assay for Human Leukocyte Antigen - DR isotype (HLADR) Biomarker Activity (AID 2283019).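 As to outcome: ELISA of cell-surface HLA-DR on HUVEC 24 h after dosing.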 As to conditions: primary human endothelial cells (HUVEC); actives raise or lower the signal. The method in brief:
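Endothelial cells from human umbilical vein are treated with test chemical; after 24 h, HLA-DR levels are measured by ELISA. Data are fitted in both directions using DMSO as the baseline.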

Read-out in assay [8]: Interleukin-8 (IL8), CXCL8 (gene 3576)
As to the kind of experiment: BSK_3C_IL8: BioMAP Diversity Plus: 3C Assay for Interleukin-8 (IL8) Biomarker Activity (AID 2283020). The note with it: primary human endothelial cells (HUVEC); actives raise or lower the signal. A digest of the protocol:
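Human vascular endothelial cells (umbilical vein) in the 3C system; IL-8 level detected by ELISA at 24 h post-dose, with DMSO as baseline.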

Assay [9] addresses human Thyroid Receptor alpha (THRa1), THRA (gene 7067) (UniProt P10827). Kind of assay: ATG_THRa1_TRANS: Attagene TRANS-FACTORIAL HepG2 Assay for human Thyroid Receptor alpha (THRa1) (AID 2283014; active = hit-call score of the fitted dose curve at least 0.9, where 1 is the maximum). A digest of the protocol:
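First, HepG2 cells receive multiple GAL4-UAS reporter units and the chimeric receptor. They are then dosed for 24 h, after which RNA is reverse-transcribed, amplified, labelled, HpaI-cut and sized by capillary electrophoresis; gain relative to DMSO is scored.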

Inconclusive results are not listed. The source made the active and inactive calls. The calls were made as follows, unless noted: active = hit-call score of the fitted dose curve at least 0.9, where 1 is the maximum; inactive = score below 0.9.

Sequence of human Thyroid Receptor alpha (THRa1), THRA (gene 7067) (P10827 whole entry, looked up, the tested form may be a part): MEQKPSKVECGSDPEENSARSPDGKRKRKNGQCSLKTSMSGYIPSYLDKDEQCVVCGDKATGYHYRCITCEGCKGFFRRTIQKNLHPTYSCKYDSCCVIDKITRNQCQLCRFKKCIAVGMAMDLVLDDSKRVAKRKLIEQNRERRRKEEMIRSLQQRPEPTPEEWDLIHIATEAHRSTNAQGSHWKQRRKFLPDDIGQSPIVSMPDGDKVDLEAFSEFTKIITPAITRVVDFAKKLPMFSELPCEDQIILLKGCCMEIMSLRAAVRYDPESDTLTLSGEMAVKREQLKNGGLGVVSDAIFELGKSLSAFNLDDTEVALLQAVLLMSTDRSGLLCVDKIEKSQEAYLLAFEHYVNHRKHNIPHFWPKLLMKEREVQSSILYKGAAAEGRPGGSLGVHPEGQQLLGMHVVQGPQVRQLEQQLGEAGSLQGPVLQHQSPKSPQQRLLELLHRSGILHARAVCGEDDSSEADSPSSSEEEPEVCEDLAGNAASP
Sequence of E-selectin (Homo sapiens) (P16581 whole entry, looked up): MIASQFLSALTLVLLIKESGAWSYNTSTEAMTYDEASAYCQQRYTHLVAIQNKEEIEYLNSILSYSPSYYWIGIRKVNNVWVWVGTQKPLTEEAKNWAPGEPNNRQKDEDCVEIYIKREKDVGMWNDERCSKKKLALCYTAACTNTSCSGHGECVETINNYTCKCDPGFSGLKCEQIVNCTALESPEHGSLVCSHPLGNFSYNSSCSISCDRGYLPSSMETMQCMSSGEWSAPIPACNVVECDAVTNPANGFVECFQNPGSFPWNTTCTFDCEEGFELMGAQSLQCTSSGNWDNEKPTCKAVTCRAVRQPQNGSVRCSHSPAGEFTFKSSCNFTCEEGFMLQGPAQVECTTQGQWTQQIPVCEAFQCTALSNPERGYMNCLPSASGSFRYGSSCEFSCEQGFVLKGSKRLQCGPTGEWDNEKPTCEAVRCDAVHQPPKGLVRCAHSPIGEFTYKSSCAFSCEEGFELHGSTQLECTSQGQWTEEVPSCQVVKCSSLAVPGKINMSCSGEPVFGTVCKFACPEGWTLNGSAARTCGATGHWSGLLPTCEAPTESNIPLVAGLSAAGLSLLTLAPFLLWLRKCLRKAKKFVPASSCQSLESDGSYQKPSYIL

Take `C=CC(N)=O`: the results for the AC50 in assay [1] and in assay [2] were 157 µM (active) and 15.8 µM (active), respectively. For the same compound, the result in assay [3], in [4], in assay [5], in assay [6], in [7] and in assay [8] was inactive.
For the compound `CN(C)c1nc(=O)n(C2CCCCC2)c(=O)n1C`, the compound was classed as inactive in assay [1], in assay [2], in assay [3], in [4], in assay [5] and in [6]. The result in assay [7] and in assay [8] was inactive.
`CCSC(=O)N(CC)C1CCCCC1`: the compound was classed as inactive in [2], in assay [3], in [4], in assay [5], in [6] and in assay [7]. Also, the outcome in [8] was inactive.
On to `ClC(Cl)=C(c1ccc(Cl)cc1)c1ccc(Cl)cc1`, for which the compound was classed as inactive in assay [1], in assay [9] and in assay [4]. Further, the AC50 is 17.5 µM (active) [middle of 4 runs] in assay [2]; 30.7 µM (active) in assay [3]; 20 µM (active) in assay [6]; 30.5 µM (active) in [7]; 32.1 µM (active) in assay [8].
On to `O=C(O)C(F)(F)C(F)(F)C(F)(F)C(F)(F)C(F)(F)F`, for which the compound was classed as inactive in assay [2], in assay [3], in assay [4], in assay [5], in assay [6] and in assay [7]. Also, the result in [8] was inactive.
On to `COc1ccc(O)c(C(C)(C)C)c1`, for which, in assay [2], the AC50 is 8.56 µM (active). Also, the call in assay [9], in assay [3], in assay [4], in assay [5], in [6] and in [7] was inactive. The result in assay [8] was inactive.
As for `Oc1ccc(C(c2ccc(O)cc2)(C(F)(F)F)C(F)(F)F)cc1`, the outcome in [1] and in assay [9] was inactive. Moreover, the AC50 in assay [2] was 5 µM (active) [middle of 4 runs]; in [3] it was 30.1 µM (active); in assay [4], 30.8 µM (active); in [5] it was 19.9 µM (active); in assay [6], 14 µM (active); in [7] it was 18.5 µM (active). The AC50 in assay [8] is 18.8 µM (active).
With `CC(c1ccc(O)cc1)(c1ccc(O)cc1)c1ccc(O)cc1`, the call in assay [1], in assay [3] and in assay [8] was inactive. In addition, the concentration at half-maximal activity (AC50) in assay [4] was 6.69 µM (active); in assay [5], 31.1 µM (active); in assay [6], 18.9 µM (active); in assay [7], 28.5 µM (active).
Consider `Cc1ccccc1[N+](=O)[O-]`, for which the result in assay [3], in assay [4], in assay [5], in assay [6], in [7] and in assay [8] was inactive.
`C=CC(=O)NCNC(=O)C=C`: the result in [3], in [4], in [5], in assay [6], in assay [7] and in [8] was inactive.
In the case of `Oc1ccc(Cl)cc1Cl`, the compound was classed as inactive in assay [9], in assay [3], in [4], in [5], in [6] and in assay [7]. The result in [8] was inactive.
Take `CC1=C2C[C@H]3[C@@H](CC=C4C[C@@H](O)CC[C@@]43C)[C@@H]2CC[C@]12O[C@@H]1C[C@H](C)CN[C@H]1[C@H]2C`: the result in assay [3], in assay [4], in assay [6], in assay [7] and in assay [8] was inactive. In addition, in assay [5], the AC50 was 2.82 µM (active).
As to `COS(=O)(=O)OC`, the call in assay [1], in [2], in assay [9], in assay [3], in assay [4] and in assay [5] was inactive. Further, the result in assay [6], in assay [7] and in assay [8] was inactive.
As for `CCCCCCCCCc1ccc(O)cc1`, the outcome in assay [1] and in [9] was inactive. The AC50 in assay [3] was 14.3 µM (active); in assay [4], 17.3 µM (active); in [5] it was 14.6 µM (active); in [6] it was 12.3 µM (active); in [7], 14.1 µM (active); in assay [8], 15.5 µM (active).
Consider `Cc1ccc(O)c(C)c1`, for which the compound was called inactive in [2], in [9], in assay [3], in assay [4], in assay [5] and in [6]. For the same compound, the outcome in assay [8] was inactive. In addition, in [7], the concentration at half-maximal activity (AC50) was 7.99 µM (active).
For `Nc1ccc(-c2ccc(N)cc2)cc1`, the compound was classed as inactive in assay [1], in assay [3], in assay [4], in [5], in [6] and in [7]. The outcome in assay [8] was inactive. For the same compound, the AC50 in [2] is 27.5 µM (active).
`CC#Cc1cc(C)nc(Nc2ccccc2)n1`: the compound was called inactive in assay [1], in assay [3], in assay [4], in assay [5], in [6] and in assay [7]. For the same compound, in assay [8], the outcome was inactive. In addition, the AC50 in [2] was 61.7 µM (active).
On to `CCCCCCCCOC(=O)c1ccccc1C(=O)OCCCCCCCC`, for which the compound was classed as inactive in assay [1], in [2], in [3], in [4], in [5] and in assay [6]. In addition, the outcome in assay [8] was inactive. Besides, the concentration at half-maximal activity (AC50) in [7] is 12.9 µM (active).

Source of the values: PubChem BioAssay (EPA / NIEHS).
